# Calls of active or inactive are those of the source. How the source made its calls: active means hit-call score of the fitted dose curve at least 0.9, where 1 is the maximum; inactive means score below 0.9.
# Experiment: APR_HepG2_P-H2AX_1hr: Apredica 1-hour HepG2 Assay for H2AX Phosphorylation (AID 2282673)
# Settings: high-content imaging, actives raise or lower the signal
# Protocol: APR_HepG2_1hr is a cell-based, multiplexed-readout assay that uses HepG2, a human liver cell line, with measurements taken at 1 hour after chemical dosing in a 384-well plate.APR_HepG2_P-H2AX_1hr is one of 10 assay component(s) measured or calculated from the APR_HepG2_1hr assay. It is designed to make measurements of dna content, a form of viability reporter, as detected with fluorescence intensity signals by HCS Fluorescent Imaging technology.Data from the assay component APR_HepG2_P-H2AX_1hr was analyzed into 1 assay endpoint. This assay endpoint, APR_HepG2_P-H2AX_1hr, was analyzed with bidirectional fitting relative to DMSO as the negative control and baseline of activity. Using a type of viability reporter, measures of protein for gain or loss-of-signal activity can be used to understand the signaling at the pathway-level as they relate to the gene . Furthermore, this assay endpoint can be referred to as a primary readout, because this assay has produced multiple assay endpoints where this one serves a signaling function. To generalize the intended target to other relatable targets, this assay endpoint is annotated to the dna binding intended target family, where the subfamily is cellular response to DNA damage stimulus.
# Cells were treated with dimethyl sulfoxide (DMSO) as a solvent control at a final concentration of 0.5% v/v or with compounds in DMSO with a resulting final DMSO concentration of 0.5% v/v. Compound treatment was done at concentrations of 0.39, 0.78, 1.56, 3.12, 6.24, 12.5, 25, 50, 100, and 200 uM in duplicate on each plate. Cells were treated with compounds for 1, 24, or 72 hr. Carbonyl […] m-chloro-phenylhydrazone (CCCP) and taxol were used as positive controls for mitochondrial function and cytoskeletal stability, respectively; DMSO served as the negative control for this experiment. Cells were fixed by the direct addition of 50 uL formaldehyde in Hank's Balanced Salt Solution (HBSS) to a final concentration of 3.7%. After incubation in the fixation medium for 30 min at room temperature (293-298 K), cells were rinsed twice with HBSS and treated with cell permeabilization buffer (16 uL of 0.5% Triton X-100) for 10 min at room temperature (293-298 K) before labeling. For mitochondrial membrane potential and mitochondrial measurements, pre-fixed cells were incubated with 50 uL of MitoTracker Red CMXRos (Invitrogen) at a concentration of 250 nM for 30 min before fixation. In the remaining cases, post-fixed cells were labeled by incubation with a multiplexed mixture of primary antibodies in HBSS for 60 min at room temperature (293-298 K) to detect immunoreactivity of c-Jun (1:500), phospho-histone H3 (1:100), phospho-histone H2A.x (1:200), p53 (1:400), alpha-tubulin (1:200) and Hoechst 33342 (2 ug/mL). Cells were labeled for multiplexed imaging on two separate plates: a) Hoechst 33342, MitoTracker Red, phospho-histone H3, and alpha-tubulin, and b) Hoechst 33342, phospho-histone H2A.x, and c-Jun. A final rinse with HBSS (50 uL) was performed before analysis. The primary and secondary antibodies for the proteins were phospho-histone H3 (rabbit anti-phospho-histone H3 and FITC-donkey anti-rabbit IgG), phospho-histone H2A.x (mouse anti-phospho-histone H2A.x and FITC-donkey anti-mouse IgG), c-Jun (rabbit anti-phospho-c-Jun and Cy3-donkey anti-rabbit IgG), p53 (sheep anti-p53 and Cy5-donkey anti-sheep IgG), alpha-tubulin (mouse anti-alpha-tubulin and Cy5-donkey anti-mouse IgG). These antibodies are available as the CellCiphr HepG2 assay kit (Millipore).Digital images of each well were captured using a Cellomics ArrayScan VTI (Thermo Scientific Cellomics) (0.8 NA objective, 0.63x optical coupler, and XF-93 filter set) at 20x magnification. The images were acquired using the autofocus feature of the ArrayScan instrument, which entails the following steps. First, the camera focuses on channel 1 (Hoechst 33342), where nuclei are identified. Second, a Z offset of 1 um is used for capturing mitochondria (MitoTracker Red). […]
SMILES,outcome,AC50
CN/C(=N\[N+](=O)[O-])NCc1cnc(Cl)s1,inactive,
COCc1cnc(C2=NC(C)(C(C)C)C(=O)N2)c(C(=O)O)c1 (stereo not given),inactive,
COP(=S)(OC)SCn1nnc2ccccc2c1=O,inactive,
CC1(C)CCC(=Cc2ccc(Cl)cc2)C1(O)Cn1cncn1 (stereo not given),inactive,
CCNP(=S)(OC)O/C(C)=C/C(=O)OC(C)C (stereo not given),inactive,
CCCCOCN(C(=O)CCl)c1c(CC)cccc1CC,inactive,
Nc1c(Cl)c(Cl)nc(C(=O)O)c1Cl,inactive,
N#Cc1c[nH]cc1-c1cccc2c1OC(F)(F)O2,inactive,
CC(C)N1C(=O)c2ccccc2NS1(=O)=O,inactive,
COC(=O)NS(=O)(=O)c1ccc(N)cc1,inactive,
COc1ccc(-c2ccccc2)cc1NNC(=O)OC(C)C,inactive,
CN=C=S,inactive,
COC(=O)c1c(C(F)F)nc(C(F)(F)F)c(C2=NCCS2)c1CC(C)C,inactive,
Cc1nc(N(C)C)nc(OC(=O)N(C)C)c1C,inactive,
CC(C)Nc1nc(Cl)nc(NC(C)C)n1,inactive,
CCCCC(C#N)(Cn1cncn1)c1ccc(Cl)cc1 (stereo not given),inactive,
CC1(C)C(C=C(Cl)Cl)C1C(=O)OC(C#N)c1cccc(Oc2ccccc2)c1 (stereo not given),inactive,
CC(C)NC(=O)N1CC(=O)N(c2cc(Cl)cc(Cl)c2)C1=O,inactive,
COc1cc(OC)nc(NC(=O)NS(=O)(=O)c2ncccc2OCC(F)(F)F)n1,inactive,
CCN(CC)c1nc(C)cc(OP(=S)(OC)OC)n1,inactive,

SMILES,outcome,AC50
CC(C)Oc1cccc(NC(=O)c2ccccc2C(F)(F)F)c1,inactive,
CC(C)=CC1C(C(=O)OCc2coc(Cc3ccccc3)c2)C1(C)C (stereo not given),inactive,
CCCN(CC)CC1COC2(CCC(C(C)(C)C)CC2)O1 (stereo not given),inactive,
CCOP(=O)(OCC)Oc1nc(Cl)c(Cl)cc1Cl,inactive,
Cc1c(COC(=O)[C@@H]2[C@H](/C=C(\Cl)C(F)(F)F)C2(C)C)cccc1-c1ccccc1,inactive,
CCOP(=S)(OCC)Oc1nc(Cl)n(C(C)C)n1,inactive,
CO/N=C(/C1=NOCCO1)c1ccccc1Oc1ncnc(Oc2ccccc2Cl)c1F,inactive,
Cc1cc(C)nc(Nc2ccccc2)n1,inactive,
CSC(=O)c1c(C(F)F)nc(C(F)(F)F)c(C(=O)SC)c1CC(C)C,inactive,
O=C(Nc1ccccc1-c1ccc(Cl)cc1)c1cccnc1Cl,inactive,
CNC(=O)N(C)c1nnc(C(C)(C)C)s1,inactive,
COP(=S)(OC)Oc1ccc([N+](=O)[O-])c(C)c1,inactive,
CC(C)(C)C(=O)C(Oc1ccc(Cl)cc1)n1cncn1 (stereo not given),inactive,
O=c1n(Cl)c(=O)n(Cl)c(=O)n1Cl,inactive,
COCC(C)N(C(=O)CCl)c1c(C)csc1C (stereo not given),inactive,
OC(c1ccc(Cl)cc1)(c1ccc(Cl)cc1)C(Cl)(Cl)Cl,,90.1 µM (active)
CC(C)N1C(=O)N(c2ccccc2)CSC1=NC(C)(C)C,inactive,
CCCCC(O)(Cn1cncn1)c1ccc(Cl)cc1Cl (stereo not given),inactive,
CCN(CC)C(=O)C(C)Oc1cccc2ccccc12 (stereo not given),inactive,
COP(=O)(OC)O/C(C)=C/C(=O)N(C)C,inactive,
